ChEMBL document CHEMBL1961873, “Compounds: GSK PKIS; Assays: Nanosyn kinase panel” (2012)

Tests used:
[1] = biological target: RAF proto-oncogene serine/threonine-protein kinase (Homo sapiens) (UniProt P04049); details: at 1 µM;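 also: values are the mean percent inhibition of CRAF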
[2] = biological target: T1, Interleukin-1 receptor-associated kinase 4 (Homo sapiens) (UniProt Q9NWZ3); details: at 0.1 µM
T1 sequence (whole entry): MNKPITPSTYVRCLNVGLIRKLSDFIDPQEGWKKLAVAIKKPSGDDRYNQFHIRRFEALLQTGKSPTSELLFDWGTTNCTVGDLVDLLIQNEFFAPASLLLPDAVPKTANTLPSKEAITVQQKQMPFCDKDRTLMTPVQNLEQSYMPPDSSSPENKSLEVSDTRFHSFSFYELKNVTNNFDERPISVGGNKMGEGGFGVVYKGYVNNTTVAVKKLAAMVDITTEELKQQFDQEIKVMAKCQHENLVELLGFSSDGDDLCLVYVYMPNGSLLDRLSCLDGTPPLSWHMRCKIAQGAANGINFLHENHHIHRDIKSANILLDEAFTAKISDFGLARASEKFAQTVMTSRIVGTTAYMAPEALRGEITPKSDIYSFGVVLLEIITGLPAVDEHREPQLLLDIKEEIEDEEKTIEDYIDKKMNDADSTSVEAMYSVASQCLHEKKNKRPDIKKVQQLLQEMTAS

[3] = biological target: T1, Interleukin-1 receptor-associated kinase 4 (Homo sapiens); details: at 1 µM
[4] = biological target: Leucine-rich repeat serine/threonine-protein kinase 2 (Homo sapiens) (UniProt Q5S007); details: at 0.1 µM
[5] = biological target: Leucine-rich repeat serine/threonine-protein kinase 2 (Homo sapiens) (UniProt Q5S007); details: at 1 µM
[6] = system: Leucine-rich repeat serine/threonine-protein kinase 2 (Homo sapiens), Q5S007 [G2019S]; details: at 0.1 µM
[7] = system: Leucine-rich repeat serine/threonine-protein kinase 2 (Homo sapiens), Q5S007 [G2019S]; details: at 1 µM

Leucine-rich repeat serine/threonine-protein kinase 2 (Homo sapiens), sequence (Q5S007 whole entry): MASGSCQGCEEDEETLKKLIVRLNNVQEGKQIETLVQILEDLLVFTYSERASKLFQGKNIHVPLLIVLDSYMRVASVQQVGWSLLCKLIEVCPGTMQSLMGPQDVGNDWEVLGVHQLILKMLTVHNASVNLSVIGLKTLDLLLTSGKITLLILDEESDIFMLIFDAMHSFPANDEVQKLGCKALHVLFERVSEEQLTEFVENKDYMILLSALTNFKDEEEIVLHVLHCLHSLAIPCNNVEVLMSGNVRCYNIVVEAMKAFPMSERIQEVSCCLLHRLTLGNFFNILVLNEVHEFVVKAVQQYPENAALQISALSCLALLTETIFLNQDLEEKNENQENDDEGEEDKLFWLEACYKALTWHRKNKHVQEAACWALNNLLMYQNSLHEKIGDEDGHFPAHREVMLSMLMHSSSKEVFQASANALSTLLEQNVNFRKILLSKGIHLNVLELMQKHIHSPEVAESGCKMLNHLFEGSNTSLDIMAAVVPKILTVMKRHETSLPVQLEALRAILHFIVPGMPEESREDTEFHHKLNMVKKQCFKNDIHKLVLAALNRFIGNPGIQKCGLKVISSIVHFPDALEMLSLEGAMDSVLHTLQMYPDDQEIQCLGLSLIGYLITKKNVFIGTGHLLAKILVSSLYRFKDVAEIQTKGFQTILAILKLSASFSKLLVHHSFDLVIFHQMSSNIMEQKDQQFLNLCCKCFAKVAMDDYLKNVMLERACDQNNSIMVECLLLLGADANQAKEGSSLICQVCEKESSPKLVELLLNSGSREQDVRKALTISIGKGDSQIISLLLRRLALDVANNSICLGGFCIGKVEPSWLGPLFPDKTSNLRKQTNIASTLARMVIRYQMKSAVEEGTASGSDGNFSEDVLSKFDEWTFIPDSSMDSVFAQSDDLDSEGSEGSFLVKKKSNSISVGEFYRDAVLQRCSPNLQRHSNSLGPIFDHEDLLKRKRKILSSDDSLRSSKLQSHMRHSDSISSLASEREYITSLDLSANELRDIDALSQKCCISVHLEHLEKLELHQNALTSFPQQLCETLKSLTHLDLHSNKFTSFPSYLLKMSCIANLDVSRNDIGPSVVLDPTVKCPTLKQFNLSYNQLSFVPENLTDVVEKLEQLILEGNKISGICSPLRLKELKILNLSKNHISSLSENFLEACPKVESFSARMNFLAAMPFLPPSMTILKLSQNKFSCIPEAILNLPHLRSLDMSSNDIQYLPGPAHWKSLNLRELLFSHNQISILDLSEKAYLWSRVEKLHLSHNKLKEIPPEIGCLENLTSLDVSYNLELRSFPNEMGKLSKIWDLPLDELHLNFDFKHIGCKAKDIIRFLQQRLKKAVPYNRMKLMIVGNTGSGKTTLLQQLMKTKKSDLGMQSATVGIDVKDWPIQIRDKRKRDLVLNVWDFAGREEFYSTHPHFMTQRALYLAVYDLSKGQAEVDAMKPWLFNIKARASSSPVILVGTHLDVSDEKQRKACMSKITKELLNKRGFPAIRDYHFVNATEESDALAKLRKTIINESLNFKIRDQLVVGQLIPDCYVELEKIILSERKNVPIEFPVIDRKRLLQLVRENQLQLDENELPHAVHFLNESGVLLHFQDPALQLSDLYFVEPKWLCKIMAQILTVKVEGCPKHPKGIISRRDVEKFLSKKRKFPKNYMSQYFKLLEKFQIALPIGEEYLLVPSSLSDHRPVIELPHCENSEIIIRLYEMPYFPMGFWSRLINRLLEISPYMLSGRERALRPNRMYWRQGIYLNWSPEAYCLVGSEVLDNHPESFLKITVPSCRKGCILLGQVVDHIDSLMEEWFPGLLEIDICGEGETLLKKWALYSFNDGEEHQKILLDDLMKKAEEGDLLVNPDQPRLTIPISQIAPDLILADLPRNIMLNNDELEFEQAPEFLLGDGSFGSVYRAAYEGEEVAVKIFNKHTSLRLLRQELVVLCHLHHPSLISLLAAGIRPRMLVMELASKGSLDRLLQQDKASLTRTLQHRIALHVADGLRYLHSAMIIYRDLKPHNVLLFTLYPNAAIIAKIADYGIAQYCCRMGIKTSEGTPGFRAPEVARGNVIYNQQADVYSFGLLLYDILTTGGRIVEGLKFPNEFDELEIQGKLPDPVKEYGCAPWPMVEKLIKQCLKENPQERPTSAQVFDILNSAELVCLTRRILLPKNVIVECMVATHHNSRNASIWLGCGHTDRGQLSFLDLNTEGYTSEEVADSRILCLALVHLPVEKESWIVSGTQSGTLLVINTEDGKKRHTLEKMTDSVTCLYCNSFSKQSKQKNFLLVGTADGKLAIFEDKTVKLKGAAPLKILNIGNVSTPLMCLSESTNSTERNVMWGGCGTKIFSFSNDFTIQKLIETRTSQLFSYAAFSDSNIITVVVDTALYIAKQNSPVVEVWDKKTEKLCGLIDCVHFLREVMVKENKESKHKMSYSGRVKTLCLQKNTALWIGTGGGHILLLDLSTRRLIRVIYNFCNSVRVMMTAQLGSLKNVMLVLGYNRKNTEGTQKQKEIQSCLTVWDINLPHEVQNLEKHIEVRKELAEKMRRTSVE
RAF proto-oncogene serine/threonine-protein kinase (Homo sapiens), sequence (P04049 whole entry): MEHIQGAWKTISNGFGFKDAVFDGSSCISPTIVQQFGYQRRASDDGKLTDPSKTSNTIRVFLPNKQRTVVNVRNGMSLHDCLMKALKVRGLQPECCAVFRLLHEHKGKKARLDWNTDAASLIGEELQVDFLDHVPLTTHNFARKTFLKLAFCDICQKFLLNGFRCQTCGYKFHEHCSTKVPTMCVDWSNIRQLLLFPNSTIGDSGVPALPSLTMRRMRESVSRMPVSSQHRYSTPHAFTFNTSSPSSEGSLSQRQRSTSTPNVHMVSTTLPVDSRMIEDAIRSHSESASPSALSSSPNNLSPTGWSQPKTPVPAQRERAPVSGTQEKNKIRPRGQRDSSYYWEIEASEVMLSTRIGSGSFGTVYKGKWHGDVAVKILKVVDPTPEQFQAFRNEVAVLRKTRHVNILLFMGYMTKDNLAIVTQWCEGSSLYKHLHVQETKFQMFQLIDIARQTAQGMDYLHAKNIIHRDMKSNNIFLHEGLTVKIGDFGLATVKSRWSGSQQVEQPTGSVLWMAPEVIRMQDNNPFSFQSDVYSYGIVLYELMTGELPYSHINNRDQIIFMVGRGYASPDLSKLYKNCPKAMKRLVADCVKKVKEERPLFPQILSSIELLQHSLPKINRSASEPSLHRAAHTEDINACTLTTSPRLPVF
Leucine-rich repeat serine/threonine-protein kinase 2 (Homo sapiens), Q5S007 [G2019S], sequence (Q5S007 whole entry G2019S): as the sequence (Q5S007 whole entry) above, with G2019S counted along it

Compound	inhibition [1] [%]	inhibition [2] [%]	inhibition [3] [%]	inhibition [4] [%]	inhibition [5] [%]	inhibition [6] [%]	inhibition [7] [%]
CCc1nn2ncccc2c1-c1ccnc(NC2CC2)n1	-3.3	1.42	1.5	0.11	4.02	1.77	4.72
COC(=O)Nc1nc2ccc(Oc3ccc(NC(=O)Nc4cccc(Cl)c4)cc3)cc2[nH]1	5.38	-0.12	0.32	6.71	14.1	5	6.86
COC(=O)c1sc(-n2cnc3cc(OC)c(OC)cc32)cc1OCc1ccccc1C(F)(F)F	3.19	-0.1	1.88	4.15	10.7	4.24	19.4
NS(=O)(=O)c1ccc(Nc2ncc(-c3ccccc3)o2)cc1	-4.28	-2.68	1.92	3.47	15	5.15	19.4
CC1=C(C(=O)Nc2cc(Cl)c3[nH]ncc3c2)C(c2ccc(C(F)(F)F)cc2)CC(=O)N1 (stereo not drawn)	-5.81	2.04	1.44	2.62	4.9	4.35	12.6
Cc1cccc(Nc2ncc(-c3ccccc3)o2)c1	-2.34	1.25	1.27	1.6	7.74	5.32	11.8
COc1cc2ncn(-c3cc(OCc4ccccc4C(F)(F)F)c(C(=O)N(C)C)s3)c2cc1OC	-3.66	2.2	-0.25	2.7	15.2	1.6	16.7
Clc1ccc(-c2nn3ncccc3c2-c2ccnc(Nc3ccccc3)n2)cc1	-3.34	-3.75	1.51	1.23	5.86	3.01	8.26
COc1ccc(-c2cc3c(N)ncnc3o2)cc1	-0.66	-0.28	0.08	0.9	3.63	1.45	2.82
O=C(Nc1n[nH]c2cc(-c3ccc(F)cc3)ccc12)C1CC1	-2.56	2.26	1.45	0.78	5.22	3.03	6.98
Cc1ccc(O)cc1Nc1ccnc2cc(-c3ccccn3)ccc12	–	-3.41	2.33	5.01	11.4	7.5	31.1
COc1cccc(-n2ncc3c(N/N=C/c4ccc(F)cc4)ncnc32)c1	–	-3.94	1.4	1.96	6.79	5.09	8.94
c1ccc(COc2ccc(Nc3ncnc4ccc(-c5ccco5)cc34)cc2)cc1	6.05	0.92	1.06	4.27	3.99	3.97	1.89
NS(=O)(=O)c1ccc(N/N=C2\C(=O)Nc3ccc4ncccc4c32)cc1	–	2.94	2.77	19.4	22.2	40.4	63.2
CCn1c(-c2nonc2N)nc2ccccc21	2.78	-0.13	1.55	6.41	8.23	5	13.7
N#Cc1c(NC(=O)c2ccc(F)cc2)sc2c1CCCC2	–	1.78	0.51	0.58	1.04	1.92	5.12
CN1CCC(n2cnc(-c3ccc(F)cc3)c2-c2ccnc(Nc3ccccc3)n2)CC1	-0.18	1.95	1.28	1.16	3.05	1.22	5.12

Compound	inhibition [1] [%]	inhibition [2] [%]	inhibition [3] [%]	inhibition [4] [%]	inhibition [5] [%]	inhibition [6] [%]	inhibition [7] [%]
CCNC(=O)O[C@H]1CN[C@H](C#Cc2cc3ncnc(Nc4ccc(OCc5cccc(F)c5)c(Cl)c4)c3s2)C1	–	-5.34	6.03	3.12	4.18	2.44	6.88
Nc1ncc(-c2cccc(S(N)(=O)=O)c2)c2scc(-c3ccc(F)c(Cl)c3)c12	-4.88	1.66	2.08	10.2	45.8	11.7	51.2
CCN(CC)S(=O)(=O)c1ccc(OC)c(Nc2ncc(-c3ccccc3)o2)c1	-0.65	0.75	0.8	2.62	5.16	1.76	9.32
c1cc(-c2cnn3nc(N4CCOCC4)ccc23)nc(NC2CC2)n1	–	-3.02	4.62	4.63	16.4	6.59	37.2
COc1cccc(-c2c[nH]c3c(N/N=C/c4ccncc4)ncnc23)c1	–	-2.59	5.06	4.34	14	5.22	25.9
Cc1cccc2c1NC(=O)/C2=N\Nc1ccc(S(N)(=O)=O)cc1	–	-0.09	1.25	2.99	7.1	2.75	10.2
NC(=O)c1sc(-n2cnc3ccc(C(F)(F)F)cc32)cc1OCc1ccccc1Br	-3.37	0.72	1.61	1.61	6.09	2.3	12.8
O=C(O[C@H]1CN[C@H](C#Cc2cc3ncnc(Nc4ccc(Cc5ccccc5)cc4)c3s2)C1)N1CCOCC1	0.23	-0.04	-0.2	1.27	2.6	2.35	3.96
Fc1ccc(-c2nn3ncccc3c2-c2ccnc(Nc3ccc4c(c3)OCCO4)n2)cc1	-0.33	2.79	2.18	3.63	7.64	2.59	6.75
Nc1nc(-c2ccc(F)cc2)c(-c2ccc3ncccc3n2)s1	-6.29	3.41	2.12	1.84	6.21	4.54	10.2
COc1cc(N2CCN(C(C)C)CC2)ccc1Nc1nc(Nc2ccc(F)cc2C(N)=O)c2cc[nH]c2n1	-2.24	0.7	1.94	84.9	94.8	85.4	62.5
Cc1ccc2c(-c3ccnc(Nc4ccccc4)n3)c(-c3ccc(F)cc3)nn2n1	–	-2.94	1.87	3.22	7.93	3.36	7.63
CNC(=O)c1cc(-c2ccc(F)cc2)cc(-c2ccc(S(=O)(=O)N3CCCC3)cc2)c1N	-2.71	0.68	1.45	1.42	2.9	4.27	5.64
COc1ccc2c(-c3ccnc(Nc4cccc(OC(F)(F)F)c4)n3)cnn2n1	–	-3.64	2.91	5.25	14.5	8.08	39.3
CC(C)COC(=O)c1ccc2c(c1)/C(=C/Nc1ccc(S(N)(=O)=O)cc1)C(=O)N2	0.2	2.68	0.81	7.28	22.7	23.3	64.1
FC(F)(F)c1cccc(-c2nn3ncccc3c2-c2ccnc(Nc3ccc4c(c3)OCCO4)n2)c1	-8.65	6.37	0.32	3.16	5.46	2.53	7.93
COc1cc2c(cc1Nc1nc(Nc3ccsc3C(N)=O)c3cc[nH]c3n1)N(C(=O)CN(C)C)CCC2(C)C	-0.27	-1.47	2.28	90.7	98	85.4	93.9
